# Of roughly 8,800 targets only a part is listed; those with a hit were picked by preference. About 0.5% of all pairs of compound and target were hits. Values without a mark were called inactive.
# What was measured:
# Assay in all cases: log2 fold change, soluble protein after heating vs DMSO (PISA); higher = thermal stabilisation; K562 lysate, 10 uM; active = over 0.2 and 3.5 SD of the protein, either way, in both replicates (recomputed)
# vemurafenib = compound: CCCS(=O)(=O)Nc1ccc(F)c(C(=O)c2c[nH]c3ncc(-c4ccc(Cl)cc4)cc23)c1F [vemurafenib]
# Summary of the method: (§1)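 Values give the log-two fold change in thermal stability against solvent controls, from duplicates. Crude K562 extract at 1 mg/mL protein, made by dounce homogenisation in PBS pH 7.4 with 1 mM MgCl2, was treated with 10 μM compound for 30 min. After 3 min heating across 48°C-58°C, aliquots were pooled, adjusted to 0.5% NP-40 at 4°C and centrifuged at 21,000xg for 90 min. The supernatant was measured by TMTpro 16plex LC-MS/MS with channel sums equalised.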
# [1] = compound: CCCS(=O)(=O)Nc1ccc(F)c(C(=O)c2c[nH]c3ncc(Cl)cc23)c1F
# Summary of the method: as §1
# barasertib = compound: CCN(CCCOc1ccc2c(Nc3cc(CC(=O)Nc4cccc(F)c4)[nH]n3)ncnc2c1)CCOP(=O)(O)O [barasertib]
# Summary of the method: as §1
# [2] = compound: CC[C@@H]1C(=O)N(C)c2cnc(Nc3ccc(C(=O)NC4CCN(C)CC4)cc3OC)nc2N1C1CCCC1
# Summary of the method: as §1
# volasertib = compound: CC[C@@H]1C(=O)N(C)c2cnc(Nc3ccc(C(=O)N[C@H]4CC[C@H](N5CCN(CC6CC6)CC5)CC4)cc3OC)nc2N1C(C)C [volasertib]
# Summary of the method: as §1
# [3] = compound: CCn1c(C(=O)N(C2CC2)C2CC2)cc2c3c(ncn3C)c(Nc3cc(C)n(C)n3)nc21
# Summary of the method: as §1
# [4] = compound: CCn1cc(-c2ccnc3[nH]c(-c4cccc(CN(C)C)c4)cc23)c(-c2ccc(NC(=O)N(C)C)cc2)n1
# Summary of the method: as §1
# [5] = compound: CN1CCC(CNc2ccc3ncc(-c4cccc(OC(F)(F)F)c4)n3n2)CC1
# Summary of the method: as §1
# saracatinib = compound: CN1CCN(CCOc2cc(OC3CCOCC3)c3c(Nc4c(Cl)ccc5c4OCO5)ncnc3c2)CC1 [saracatinib]
# Summary of the method: as §1
# sotrastaurin = compound: CN1CCN(c2nc(C3=C(c4c[nH]c5ccccc45)C(=O)NC3=O)c3ccccc3n2)CC1 [sotrastaurin]
# Summary of the method: as §1
# alvocidib = compound: CN1CC[C@H](c2c(O)cc(O)c3c(=O)cc(-c4ccccc4Cl)oc23)[C@H](O)C1 [alvocidib]
# Summary of the method: as §1
# Tubastatin A = compound: CN1CCc2c(c3ccccc3n2Cc2ccc(C(=O)NO)cc2)C1 [Tubastatin A]
# Summary of the method: as §1
# [6] = compound: CNC(=O)C1=CC=CC=C1NC2=NC(=NC=C2Cl)NC3=C(C=C(C=C3)N4CCOCC4)OC
# Summary of the method: as §1
# defactinib = compound: CNC(=O)c1ccc(Nc2ncc(C(F)(F)F)c(NCc3nccnc3N(C)S(C)(=O)=O)n2)cc1 [defactinib]
# Summary of the method: as §1
# [7] = compound: CNc1nc(-c2ccc3c(N)n[nH]c3c2)cc(N2C[C@@H](C(=O)NC3CCCCC3)CC[C@H]2C)n1
# Summary of the method: as §1
# encorafenib = compound: COC(=O)N[C@@H](C)CNc1nccc(-c2cn(C(C)C)nc2-c2cc(Cl)cc(NS(C)(=O)=O)c2F)n1 [encorafenib]
# Summary of the method: as §1
# [8] = compound: COC(=O)[C@H](CCSC)NC(=O)C1=C(C=C(C=C1)NC[C@H](CS)N)C2=CC=CC=C2
# Summary of the method: as §1
# alisertib = compound: COc1cc(Nc2ncc3c(n2)-c2ccc(Cl)cc2C(c2c(F)cccc2OC)=NC3)ccc1C(=O)O [alisertib]
# Summary of the method: as §1
# [9] = compound: COc1cc2nc(-c3cc(F)ccc3O)nc(N[C@@H]3CNC[C@H]3C(C)(C)O)c2cc1OC
# Summary of the method: as §1
# gefitinib = compound: COc1cc2ncnc(Nc3ccc(F)c(Cl)c3)c2cc1OCCCN1CCOCC1 [gefitinib]
# Summary of the method: as §1
# Chain of UniProt Q9BUF5 (Q9BUF5 whole entry, looked up): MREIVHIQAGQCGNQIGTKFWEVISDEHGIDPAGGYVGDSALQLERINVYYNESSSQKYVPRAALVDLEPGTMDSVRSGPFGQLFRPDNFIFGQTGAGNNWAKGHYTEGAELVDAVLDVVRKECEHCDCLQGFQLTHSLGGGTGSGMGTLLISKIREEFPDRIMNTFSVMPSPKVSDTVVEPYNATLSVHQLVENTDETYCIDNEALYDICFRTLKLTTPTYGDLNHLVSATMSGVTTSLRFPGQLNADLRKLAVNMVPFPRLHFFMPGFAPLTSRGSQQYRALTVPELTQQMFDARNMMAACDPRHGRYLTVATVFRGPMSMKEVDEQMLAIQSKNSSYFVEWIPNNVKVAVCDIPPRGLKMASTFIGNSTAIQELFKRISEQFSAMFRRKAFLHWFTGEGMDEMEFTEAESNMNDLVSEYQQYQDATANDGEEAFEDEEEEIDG
# Chain of UniProt O95801 (O95801 whole entry, looked up): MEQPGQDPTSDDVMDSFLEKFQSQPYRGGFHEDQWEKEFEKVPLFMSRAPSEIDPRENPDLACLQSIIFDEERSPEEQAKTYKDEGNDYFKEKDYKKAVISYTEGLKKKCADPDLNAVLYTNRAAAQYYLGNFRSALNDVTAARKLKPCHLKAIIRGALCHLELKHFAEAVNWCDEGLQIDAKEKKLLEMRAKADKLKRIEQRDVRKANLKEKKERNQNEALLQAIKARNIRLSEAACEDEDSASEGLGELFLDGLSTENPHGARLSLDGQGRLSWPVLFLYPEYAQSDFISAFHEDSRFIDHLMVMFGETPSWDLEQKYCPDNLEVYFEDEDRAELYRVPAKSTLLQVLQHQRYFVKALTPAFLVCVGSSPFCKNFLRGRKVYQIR
# Chain of UniProt Q5BJF2 (Q5BJF2 whole entry, looked up): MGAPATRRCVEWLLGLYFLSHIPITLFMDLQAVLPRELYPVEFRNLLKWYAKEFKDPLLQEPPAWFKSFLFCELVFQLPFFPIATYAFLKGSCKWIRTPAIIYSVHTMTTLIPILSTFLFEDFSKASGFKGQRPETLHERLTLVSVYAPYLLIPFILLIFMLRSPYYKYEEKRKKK
# Chain of UniProt P22314 (P22314 whole entry, looked up): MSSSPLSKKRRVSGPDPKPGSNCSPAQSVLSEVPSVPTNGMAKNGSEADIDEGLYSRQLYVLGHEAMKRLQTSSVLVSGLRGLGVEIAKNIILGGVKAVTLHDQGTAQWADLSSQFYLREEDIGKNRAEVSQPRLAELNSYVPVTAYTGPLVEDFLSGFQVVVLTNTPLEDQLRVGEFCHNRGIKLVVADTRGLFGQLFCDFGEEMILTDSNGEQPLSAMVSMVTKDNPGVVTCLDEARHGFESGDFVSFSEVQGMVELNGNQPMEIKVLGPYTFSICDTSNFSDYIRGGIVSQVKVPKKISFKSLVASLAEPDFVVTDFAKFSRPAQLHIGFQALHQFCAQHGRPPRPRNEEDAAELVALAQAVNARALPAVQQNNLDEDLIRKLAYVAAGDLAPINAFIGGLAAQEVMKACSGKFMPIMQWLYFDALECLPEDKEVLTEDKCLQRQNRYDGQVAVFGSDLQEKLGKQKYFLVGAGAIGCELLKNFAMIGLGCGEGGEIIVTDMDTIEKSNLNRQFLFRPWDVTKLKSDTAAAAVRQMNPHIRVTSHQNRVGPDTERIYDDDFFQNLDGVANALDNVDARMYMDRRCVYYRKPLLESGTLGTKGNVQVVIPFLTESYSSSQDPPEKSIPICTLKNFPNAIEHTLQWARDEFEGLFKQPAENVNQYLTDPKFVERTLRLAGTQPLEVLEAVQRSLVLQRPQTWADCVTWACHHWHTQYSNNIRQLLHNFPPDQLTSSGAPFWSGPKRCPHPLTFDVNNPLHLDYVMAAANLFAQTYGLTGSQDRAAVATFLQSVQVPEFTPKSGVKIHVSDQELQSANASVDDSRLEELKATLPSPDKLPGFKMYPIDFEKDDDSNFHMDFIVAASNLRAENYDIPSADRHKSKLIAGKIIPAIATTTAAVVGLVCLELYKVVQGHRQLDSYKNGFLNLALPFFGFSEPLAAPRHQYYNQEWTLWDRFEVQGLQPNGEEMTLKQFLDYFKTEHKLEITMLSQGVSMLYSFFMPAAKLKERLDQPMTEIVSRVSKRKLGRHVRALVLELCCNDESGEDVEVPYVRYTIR
# Chain of UniProt Q01085 (Q01085 whole entry, looked up): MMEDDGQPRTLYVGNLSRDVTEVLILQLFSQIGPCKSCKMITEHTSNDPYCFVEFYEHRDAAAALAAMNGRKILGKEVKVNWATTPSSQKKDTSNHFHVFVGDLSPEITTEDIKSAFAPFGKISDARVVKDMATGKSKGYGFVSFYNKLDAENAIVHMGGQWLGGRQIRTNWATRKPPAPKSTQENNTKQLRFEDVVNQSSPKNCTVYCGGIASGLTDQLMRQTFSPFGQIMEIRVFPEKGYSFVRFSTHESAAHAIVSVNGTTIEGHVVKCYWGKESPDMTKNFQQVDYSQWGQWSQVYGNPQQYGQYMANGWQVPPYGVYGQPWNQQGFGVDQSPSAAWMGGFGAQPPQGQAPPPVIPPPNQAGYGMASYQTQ
# Chain of UniProt Q96F44 (Q96F44 whole entry, looked up): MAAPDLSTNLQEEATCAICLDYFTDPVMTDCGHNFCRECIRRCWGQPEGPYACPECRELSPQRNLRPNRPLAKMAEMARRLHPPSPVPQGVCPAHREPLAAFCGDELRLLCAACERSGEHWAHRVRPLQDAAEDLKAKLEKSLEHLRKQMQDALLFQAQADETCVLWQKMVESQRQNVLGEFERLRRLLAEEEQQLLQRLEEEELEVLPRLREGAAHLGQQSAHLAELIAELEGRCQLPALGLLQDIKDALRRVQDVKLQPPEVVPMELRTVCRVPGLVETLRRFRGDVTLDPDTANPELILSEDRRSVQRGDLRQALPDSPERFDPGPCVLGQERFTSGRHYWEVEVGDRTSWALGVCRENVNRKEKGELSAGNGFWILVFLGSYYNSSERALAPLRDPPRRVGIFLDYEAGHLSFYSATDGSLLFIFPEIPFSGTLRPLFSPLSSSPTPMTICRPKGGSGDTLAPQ
# Chain of UniProt Q15628 (Q15628 whole entry, looked up): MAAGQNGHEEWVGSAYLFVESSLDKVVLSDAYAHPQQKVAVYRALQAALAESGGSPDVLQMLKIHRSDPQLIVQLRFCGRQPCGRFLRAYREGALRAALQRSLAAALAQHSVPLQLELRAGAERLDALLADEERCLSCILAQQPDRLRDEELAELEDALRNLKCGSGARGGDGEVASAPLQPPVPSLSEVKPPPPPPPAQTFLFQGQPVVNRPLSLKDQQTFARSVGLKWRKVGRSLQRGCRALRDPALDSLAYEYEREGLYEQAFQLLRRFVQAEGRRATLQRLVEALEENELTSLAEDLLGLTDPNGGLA
# Chain of UniProt Q7Z3V4 (Q7Z3V4 whole entry, looked up): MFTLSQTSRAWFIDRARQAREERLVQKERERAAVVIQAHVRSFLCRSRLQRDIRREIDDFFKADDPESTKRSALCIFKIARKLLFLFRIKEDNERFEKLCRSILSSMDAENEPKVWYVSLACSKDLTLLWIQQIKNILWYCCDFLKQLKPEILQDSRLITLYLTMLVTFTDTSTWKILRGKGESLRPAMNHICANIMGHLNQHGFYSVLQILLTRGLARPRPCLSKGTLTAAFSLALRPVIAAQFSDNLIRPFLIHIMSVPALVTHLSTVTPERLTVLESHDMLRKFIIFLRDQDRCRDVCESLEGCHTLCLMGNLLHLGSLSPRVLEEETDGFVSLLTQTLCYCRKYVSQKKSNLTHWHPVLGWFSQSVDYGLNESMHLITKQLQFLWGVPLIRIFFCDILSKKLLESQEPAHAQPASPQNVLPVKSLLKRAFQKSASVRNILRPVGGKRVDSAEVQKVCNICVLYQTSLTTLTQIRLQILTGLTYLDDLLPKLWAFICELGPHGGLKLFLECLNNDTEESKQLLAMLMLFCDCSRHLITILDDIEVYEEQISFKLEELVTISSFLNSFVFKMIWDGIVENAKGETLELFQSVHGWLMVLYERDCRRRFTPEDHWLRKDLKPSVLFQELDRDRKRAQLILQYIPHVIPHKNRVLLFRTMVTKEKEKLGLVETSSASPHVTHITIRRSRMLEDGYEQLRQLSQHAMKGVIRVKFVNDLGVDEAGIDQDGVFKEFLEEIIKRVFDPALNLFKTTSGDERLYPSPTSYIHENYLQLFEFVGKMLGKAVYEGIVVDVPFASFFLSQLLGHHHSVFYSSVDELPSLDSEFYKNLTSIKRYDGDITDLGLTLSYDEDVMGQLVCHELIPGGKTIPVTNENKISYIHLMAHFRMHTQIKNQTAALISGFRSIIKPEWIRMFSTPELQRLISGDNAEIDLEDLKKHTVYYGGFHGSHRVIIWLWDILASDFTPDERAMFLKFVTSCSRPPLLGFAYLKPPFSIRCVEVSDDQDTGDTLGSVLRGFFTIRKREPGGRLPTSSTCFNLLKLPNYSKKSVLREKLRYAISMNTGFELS
# Chain of UniProt Q8N511 (Q8N511 whole entry, looked up): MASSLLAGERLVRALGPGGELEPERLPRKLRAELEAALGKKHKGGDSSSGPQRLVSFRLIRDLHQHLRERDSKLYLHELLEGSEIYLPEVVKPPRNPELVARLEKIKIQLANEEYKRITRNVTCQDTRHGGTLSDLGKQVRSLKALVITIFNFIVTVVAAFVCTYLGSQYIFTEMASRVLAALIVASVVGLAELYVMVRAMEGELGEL
# Chain of UniProt P67936 (P67936 whole entry, looked up): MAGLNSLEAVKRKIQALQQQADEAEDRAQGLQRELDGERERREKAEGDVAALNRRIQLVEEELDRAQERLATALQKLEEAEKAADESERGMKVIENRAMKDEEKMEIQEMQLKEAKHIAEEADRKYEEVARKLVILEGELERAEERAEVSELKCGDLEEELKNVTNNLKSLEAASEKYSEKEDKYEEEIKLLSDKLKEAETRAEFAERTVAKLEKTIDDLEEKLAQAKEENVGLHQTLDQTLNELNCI
Target,log2 fold change (vemurafenib),log2 fold change [1],log2 fold change (barasertib),log2 fold change [2],log2 fold change (volasertib),log2 fold change [3],log2 fold change [4],log2 fold change [5],log2 fold change (saracatinib),log2 fold change (sotrastaurin),log2 fold change (alvocidib),log2 fold change (Tubastatin A),log2 fold change [6],log2 fold change (defactinib),log2 fold change [7],log2 fold change (encorafenib),log2 fold change [8],log2 fold change (alisertib),log2 fold change [9],log2 fold change (gefitinib)
UBE3B (UniProt Q7Z3V4),0.102,-0.052,0.175,0.016,-0.044,0.029,-0.099,-0.132,-0.069,0.055,-0.07,-0.134,0.136,0.028,0.008,0.102,-0.047,0,0.006,0.044
TRADD (UniProt Q15628),-0.611 (active),0.052,-0.002,0.07,-0.023,0.065,0.014,0.001,0.011,-0.023,-0.029,-0.066,0.021,-0.092,0.021,-0.012,-0.241,0.009,0.004,-0.03
TMEM263 (UniProt Q8WUH6),0.086,-0.024,0.19,0.133,0.023,0.097,-0.034,-0.242,0.109,-0.003,0.013,0.266,0.116,0.213,-0.013,0.285,0.154,0.202,0.398,0.222
UBA1 (UniProt P22314),0.018,0.005,0.023,-0.063,-0.036,-0.006,-0.027,0.004,-0.02,0.008,0.012,-0.082,0.007,-0.011,-0.026,-0.017,0.139,0.001,0.002,-0.01
TMEM97 (UniProt Q5BJF2),0.076,-0.027,0.037,0.028,0.099,-0.048,-0.327 (active),0.173,0.002,-0.08,-0.081,0.114,-0.016,-0.021,0.091,-0.008,-0.042,-0.026,0.014,-0.017
TPM4 isoform 2 (UniProt P67936),0.031,-0.016,0.021,0.052,0.005,0.048,0.525 (active),-0.231,-0.001,-0.03,0.062,0.03,-0.027,-0.059,0.028,-0.004,-0.077,-0.098,-0.01,-0.004
TRIM11 (UniProt Q96F44),-0.049,-0.018,-0.034,-0.001,-0.043,0.022,0.024,0.009,0.024,-0.009,-0.015,-0.021,0.037,0.016,-0.007,0.029,0.053,-0.026,-0.055,0.004
TIAL1 isoform 2 (UniProt Q01085),-0.009,0.014,-0.023,0.072,0.005,0.002,-0.076,0.056,-0.02,-0.017,-0.005,0.05,-0.015,0.006,-0.005,0.009,-0.053,0.027,0.013,0.041
TMEM199 (UniProt Q8N511),0,0.026,0.009,0.023,0,-0.003,-0.06,0.054,0.048,0.035,-0.032,0.097,-0.035,-0.023,-0.001,-0.011,-0.093,0,-0.007,0.001
TPM4 (UniProt P67936),-0.025,0.009,0.047,0.125,0.055,0.018,0.037,-0.007,0.002,0.013,-0.016,0.074,-0.021,0.019,0.022,0.028,-0.028,-0.105,0.012,0.033
TRAPPC10 (UniProt P48553),0.022,0.009,0.027,-0.063,-0.052,0.022,-0.061,0.071,0.016,-0.039,-0.034,-0.074,0.01,-0.034,0.011,0.009,-0.047,0.015,-0.001,-0.029
TOE1 (UniProt Q96GM8),0.052,0.018,-0.053,-0.051,-0.031,-0.042,-0.022,-0.005,-0.029,0.007,-0.01,-0.136,0.027,0.019,-0.044,-0.034,0.165,-0.041,-0.011,-0.047
TTC4 (UniProt O95801),0.004,0.05,-0.004,0.008,-0.024,0.007,-0.089,-0.027,0.033,0.005,-0.012,-0.183,0.078,0.004,0.003,0.021,-0.005,0.008,-0.017,-0.003
TUBB6 (UniProt Q9BUF5),0.007,0.002,-0.015,0.003,-0.068,-0.007,-0.019,0.014,0.032,-0.024,0.023,-0.064,0.015,0.034,0.023,0.017,0.056,0.028,0.011,-0.024
UBTF (UniProt P17480),-0.024,0.002,0.011,-0.291 (active),-0.011,0.002,0.038,-0.067,0.042,0.023,0.026,-0.135,-0.008,0.007,0.004,-0.002,0.073,0.055,-0.018,0.045
TMOD1 (UniProt P28289),-0.015,-0.02,0.027,-0.027,-0.031,-0.024,0.041,-0.031,-0.001,-0.017,0.017,-0.081,0.042,0.046,-0.009,-0.004,-0.002,0.014,0.016,-0.008

# Source: the supplement of paper PMC10849652
